Assay results as given in PubChem BioAssay (EPA / NIEHS).
Values joined by “and” are separate entries in the source; they are usually repeats but may differ in a detail not shown here. Equal entries are not always repeated. A structure can be active in one record and inactive in another. Active and inactive are the calls of the source. Rule for the calls: active = hit-call score of the fitted dose curve at least 0.9, where 1 is the maximum; inactive = score below 0.9.

Key:
[1] = read-out: Tissue plasminogen activator (tPA), PLAT (gene 5327); test: BSK_BE3C_tPA: BioMAP Diversity Plus: BE3C Assay for Tissue plasminogen activator (tPA) Biomarker Activity (AID 2283041); details: primary human bronchial epithelial cells; actives raise or lower the signal
Summary of the method: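 Human primary bronchial epithelial cells were dosed with chemical and tPA biomarker levels measured by ELISA 24 hours later. Activity was fitted bidirectionally against DMSO as negative control and baseline.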

[2] = read-out: Interleukin-8 (IL8), CXCL8 (gene 3576); test: BSK_CASM3C_IL8: BioMAP Diversity Plus: CASM3C Assay for Interleukin-8 (IL8) Biomarker Activity (AID 2283042); details: primary human coronary artery smooth muscle cells; actives raise or lower the signal;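 note: IL-8 protein level quantified by ELISA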
[3] = read-out: Human Leukocyte Antigen - DR isotype (HLADR), HLA-DRA (gene 3122); test: BSK_CASM3C_HLADR: BioMAP Diversity Plus: CASM3C Assay for Human Leukocyte Antigen - DR isotype (HLADR) Biomarker Activity (AID 2283043); details: primary human coronary artery smooth muscle cells; actives raise or lower the signal;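 note: cell-surface HLA-DR protein level quantified by ELISA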
[4] = read-out: Macrophage colony-stimulating factor (MCSF), CSF1 (gene 1435); test: BSK_CASM3C_MCSF: BioMAP Diversity Plus: CASM3C Assay for Macrophage colony-stimulating factor (MCSF) Biomarker Activity (AID 2283044); details: primary human coronary artery smooth muscle cells; actives raise or lower the signal;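 note: M-CSF protein amount quantified by ELISA after 24 h exposure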
[5] = read-out: Low-density lipoprotein receptor (LDLR), LDLR (gene 3949); test: BSK_CASM3C_LDLR: BioMAP Diversity Plus: CASM3C Assay for Low-density lipoprotein receptor (LDLR) Biomarker Activity (AID 2283045); details: primary human coronary artery smooth muscle cells; actives raise or lower the signal;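 note: LDLR protein level on the cell surface quantified by ELISA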
[6] = read-out: Monocyte Chemoattractant Protein-1 (MCP1), CCL2 (gene 6347); test: BSK_CASM3C_MCP1: BioMAP Diversity Plus: CASM3C Assay for Monocyte Chemoattractant Protein-1 (MCP1) Biomarker Activity (AID 2283046); details: primary human coronary artery smooth muscle cells; actives raise or lower the signal;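 note: MCP-1 level quantified by ELISA 24 h after dosing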
[7] = BSK_CASM3C_Proliferation: Cell Proliferation Assessment in the BioMAP Diversity Plus: CASM3C Assay (AID 2283047); details: primary human coronary artery smooth muscle cells;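 note: sulforhodamine B total protein stain as relative cell number at 560 nm; sub-confluent cells exposed 48 h before staining; fitted both ways against DMSO so gain or loss of cell number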
[8] = read-out: Monokine induced gamma interferon (MIG), CXCL9 (gene 4283); test: BSK_CASM3C_MIG: BioMAP Diversity Plus: CASM3C Assay for Monokine induced gamma interferon (MIG) Biomarker Activity (AID 2283048); details: primary human coronary artery smooth muscle cells; actives raise or lower the signal;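 note: MIG protein level measured by ELISA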
[9] = read-out: serum amyloid A (SAA), SAA1 (gene 6288); test: BSK_CASM3C_SAA: BioMAP Diversity Plus: CASM3C Assay for serum amyloid A (SAA) Biomarker Activity (AID 2283049); details: primary human coronary artery smooth muscle cells; actives raise or lower the signal;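 note: SAA protein level quantified by ELISA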
[10] = BSK_CASM3C_SRB: Viability Assessment in the BioMAP Diversity Plus: CASM3C Assay (AID 2283050); details: primary human coronary artery smooth muscle cells;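 note: total protein by SRB staining as cytotoxicity measure in parallel cultures; cells exposed to compound for 24 h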

Measured: AC50

O=S(=O)(Cl)C(F)(F)C(F)(F)C(F)(F)C(F)(F)C(F)(F)C(F)(F)C(F)(F)C(F)(F)F
active: [1] 48.7 µM and 48.8 µM
inactive: all other assays above

O=C=NCc1cccc(CN=C=O)c1
inactive: all assays above

COC(F)(C(F)F)C(F)(F)F (stereo unspecified)
inactive: all assays above

OCC(O)CC(F)(F)C(F)(F)C(F)(F)C(F)(F)F (stereo unspecified)
inactive: all assays above

O=C(F)C1(F)C(F)(F)C(F)(F)C(F)(F)C(F)(F)C1(F)F
inactive: all assays above

NC(=O)C(F)(F)C(F)(F)C(F)(F)F
inactive: all assays above

O=C1C=CC(=O)N1c1ccc(Cc2ccc(N3C(=O)C=CC3=O)cc2)cc1
active: [1] 3.46 µM | [2] 11 µM | [3] 2.88 µM | [4] 5.07 µM | [5] 2.03 µM | [6] 4.19 µM | [7] 0.688 µM | [8] 5.42 µM | [9] 3.21 µM | [10] 4.31 µM

CN(C(=O)C(F)(F)C(F)(F)C(F)(F)F)[Si](C)(C)C
inactive: all assays above

NS(=O)(=O)C(F)(F)C(F)(F)C(F)(F)C(F)(F)C(F)(F)C(F)(F)F
active: [1] 49 µM and 47.5 µM
inactive: all other assays above

O=C=Nc1cccc2c(N=C=O)cccc12
inactive: all assays above

C[C@]12CC[C@H]3C(=CCc4cc(O)ccc43)[C@@H]1CCC2=O
active: [5] 14.3 µM
inactive: all other assays above

OCCCC(F)(F)C(F)(F)C(F)(F)C(F)(F)C(F)(F)C(F)(F)C(F)(F)C(F)(F)F
active: [1] 49.7 µM and 47.2 µM | [2] 38.9 µM and 35.8 µM | [3] 50.3 µM and 50.6 µM | [4] 29.1 µM and 35.6 µM | [5] 43.9 µM and 45.4 µM | [6] 41.6 µM and 42.8 µM | [7] 21 µM and 39.5 µM | [8] 46.8 µM and 44.5 µM | [9] 45.1 µM and 40.2 µM | [10] 32 µM and 48.6 µM

O=C(O)C(F)(F)C(F)(F)C(F)(F)OC(F)(F)F
inactive: all assays above

NC(=O)C(F)(F)C(F)(F)C(F)(F)C(F)F
inactive: all assays above

CC(C)CCCC(C)CCO (stereo unspecified)
inactive: [2]
active: [1] 26 µM | [3] 32.2 µM | [4] 32.3 µM | [5] 32.1 µM | [6] 31.2 µM | [7] 30.9 µM | [8] 29.7 µM | [9] 29.6 µM | [10] 32.2 µM

FC(F)(F)C(F)(F)C(F)(F)CC1CO1 (stereo unspecified)
inactive: all assays above

OCC(F)(F)C(F)(F)C(F)(F)C(F)(F)C(F)(F)C(F)(F)CO
inactive: all assays above

Brc1nc2ccccc2s1
inactive: all assays above

OCCCCC(F)(F)C(F)(F)C(F)(F)C(F)(F)F
inactive: all assays above

OC(O)C(F)(F)C(F)(F)F
inactive: all assays above

NC(=O)C(F)(F)C(F)(F)C(F)(F)C(F)(F)C(F)(F)C(F)(F)C(F)(F)F
inactive: all assays above

C=C(C)C(=O)OCC(F)(F)C(F)(F)C(F)(F)C(F)F
inactive: all assays above

C[Si](Cl)(Cl)CCC(F)(F)C(F)(F)C(F)(F)C(F)(F)C(F)(F)C(F)(F)F
inactive: all assays above

CCN(CC)c1ccc(C=O)c(O)c1
inactive: all assays above

OCC(O)CC(F)(F)C(F)(F)C(F)(F)C(F)(F)C(F)(F)C(F)(F)C(F)(F)C(F)(F)F (stereo unspecified)
inactive: all assays above

C=CC(=O)OCC(F)(F)C(F)(F)C(F)(F)COC(=O)C=C
active: [1] 15.4 µM and 11.4 µM | [2] 26.6 µM and 22.5 µM | [3] 38.6 µM and 27.7 µM | [4] 40.1 µM and 34.8 µM | [5] 42.2 µM and 42.9 µM | [6] 44.3 µM and 42.5 µM | [7] 8.23 µM and 8.81 µM | [8] 27.1 µM and 25.4 µM | [9] 41.4 µM and 33.7 µM | [10] 44.9 µM and 28.3 µM

OCC(F)(F)C(F)(F)C(F)(F)C(F)(F)C(F)(F)C(F)(F)C(F)(F)C(F)(F)CO
inactive: [1] | [2] | [3] | [4] | [5] | [6] | [8] | [9] | [10]
active: [7] 49.9 µM and 45.4 µM | [10] 43.2 µM

Cc1ccc(O)c(-n2nc3ccccc3n2)c1
inactive: all assays above

O=C(O)C(F)(F)C(F)(F)C(F)(F)OC(F)(C(F)(F)F)C(F)(F)F
inactive: all assays above

Nc1cc([N+](=O)[O-])cc(Cl)c1O
inactive: all assays above

CCOC(C=C(C)CCC=C(C)C)OCC
active: [3] 20 µM | [4] 20 µM | [5] 10.3 µM | [6] 28.9 µM | [7] 33.7 µM | [8] 34.4 µM | [10] 32.1 µM
inactive: [1] | [2] | [9]

O=S(=O)(O)CCC(F)(F)C(F)(F)C(F)(F)C(F)(F)F
inactive: all assays above
